# Assay outcomes: PubChem, The Scripps Research Institute Molecular Screening Center
# PAD4 inh: blocks human protein arginine deiminase 4. actives 0.41% (n = 330,000). inhibition, % at 6.36 µM. recombinant PAD4, RCA probe fluorescence polarization;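 active = percent inhibition above a cutoff equal to the mean of all tested compounds plus 3 SD, cut at about 15% in these data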;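 also: 0% = PAD4 with RCA probe and DMSO and 100% = probe without PAD4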
# GSTO1 inh: counter-screen for RBBP9 inhibitors: inhibitors of human GSTO1 | recombinant GSTO1, activity-based probe fluorescence polarization | actives 1.1% (n = 300,000) | inhibition, % at 5.96 µM | AID 1974;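 active = inhibition above the campaign mean inhibition plus 3 SD, cut at about 35% in these data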;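 also: 0% = GSTO1-1 with DMSO and 100% = wells lacking GSTO1-1 enzyme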
# pPAFAH FP inh: inhibitors of human plasma PAF acetylhydrolase (pPAFAH). actives 1.5% (n = 330,000). AID 463082. inhibition, % at 3.39 µM. Q13093. recombinant pPAFAH, FP-rhodamine probe fluorescence polarization;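 active = inhibition above the mean inhibition across the screen plus 3 SD, cut at about 25% in these data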;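 also: inhibitors block binding of the rhodamine activity-based probe so polarization drops; 0% = enzyme with DMSO and 100% = wells lacking pPAFAH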
# Target sequence (Q13093 whole entry, looked up): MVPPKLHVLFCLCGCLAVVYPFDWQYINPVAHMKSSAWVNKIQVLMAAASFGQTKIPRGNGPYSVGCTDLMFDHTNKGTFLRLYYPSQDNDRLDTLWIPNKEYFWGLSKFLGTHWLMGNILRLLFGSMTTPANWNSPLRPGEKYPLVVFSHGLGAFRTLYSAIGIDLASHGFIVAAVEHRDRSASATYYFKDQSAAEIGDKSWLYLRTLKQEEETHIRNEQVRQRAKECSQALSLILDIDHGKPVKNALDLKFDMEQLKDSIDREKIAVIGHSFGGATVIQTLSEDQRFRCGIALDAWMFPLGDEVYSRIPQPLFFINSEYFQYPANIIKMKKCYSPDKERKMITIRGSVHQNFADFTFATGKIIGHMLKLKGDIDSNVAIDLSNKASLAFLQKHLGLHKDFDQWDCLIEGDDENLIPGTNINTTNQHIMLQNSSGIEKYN
# Fam108B inh: counter-screen for RBBP9 inhibitors: inhibitors of mouse Fam108B | AID 1947 | actives 0.33% (n = 300,000) | recombinant Fam108B, FP-Rh probe fluorescence polarization | inhibition, % at 9.51 µM;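 active = inhibition above the screen mean inhibition plus 3 SD, computed separately per campaign, cut at about 18% in these data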;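 also: inhibitors lower polarization as less probe binds the enzyme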
# PME-1 primary: blocks human protein phosphatase methylesterase 1; Q9Y570; recombinant PME-1, FP-Rh probe fluorescence polarization; inhibition, % at 5.9 µM; actives 0.53% (n = 320,000); AID 2130;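 active = inhibition above the campaign mean of all compounds plus 3 SD, cut at about 26% in these data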;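 also: competitive labeling of PME-1 active site by serine hydrolase directed probe; 0% = PME-1 with DMSO and 100% = wells lacking PME-1 enzyme; inhibitors block probe labeling so polarization falls and inhibition rises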
# PAD4 FP conf: confirmation of human PAD4 inhibitors | inhibition, % at 6.36 µM | recombinant PAD4, RCA probe fluorescence polarization | shares compounds with PAD4 inh | AID 488796 | actives 28% (n = 1,200);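 active = mean inhibition across replicates above the hit cutoff set by the earlier primary screen, cut at about 15% in these data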;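 also: inhibitors block active-site labeling by the probe so polarization falls; 0% = PAD4 with probe and DMSO and 100% = probe without PAD4 enzyme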
# The depositor's hits bear a star; · = no result shown. Only some compounds are listed: those with a hit (about 2.3% of all), similar ones and a draw of the others.
SMILES,PAD4 inh,GSTO1 inh,pPAFAH FP inh,Fam108B inh,PME-1 primary,PAD4 FP conf
COc1ccc2c3c(cccc13)OC2=O,1,6,4,1,-3,·
O=C(Nc1ccc([N+](=O)[O-])cc1Cl)c1cc(Cl)ccc1O,-3,1,13,5,9,·
O=C(N/C(=C\c1ccc(Br)cc1)C(=O)N1CCOCC1)c1ccc([N+](=O)[O-])cc1,-1,0,3,1,-5,·
COc1cccc(-c2nc(NCc3ccccc3)c3ccccc3n2)c1O,-8,16,11,2,-2,·
O=C(Nc1ccccc1C(=O)NCc1cccnc1)c1ccc(Cl)cc1Cl,3,-1,-4,5,-1,·
O=C(O)CCN1C(=O)C2C3CC(C2C1=O)C1C(c2ccccc2)c2sc(=O)n(-c4ccccc4)c2SC31 (stereo unspecified),1,-6,4,1,2,·
O=C1[C@H]2[C@@H](c3ccc(F)cc3)N3C(=O)N(c4ccccc4)C(=O)[C@@]3(Cc3ccc(Cl)cc3)[C@H]2C(=O)N1C1CCCCC1,22*,3,3,-10,-12,2
Cc1nn(C)cc1C1C2=C(CC(C)(C)CC2=O)N(c2ccccc2)C2=C1C(=O)CC(C)(C)C2,-3,2,2,4,2,·
O=[N+]([O-])c1cnc(N2CCCCC2)c([N+](=O)[O-])c1,41*,9,10,9,7,-3
Cc1ccc(C(=O)NCC(=O)OCC(=O)NC2CCS(=O)(=O)C2)cc1C (stereo unspecified),35*,0,6,6,-3,4
Cc1cc(Br)cc(C=Nc2ccc(N3CCOCC3)cc2)c1O,19*,7,4,2,-6,1
Cc1ccc2c(c1)N(C(=O)c1ccco1)C(C)(C)c1ssc(=S)c1-2,16*,-6,5,3,12,24*
COC(=O)c1sccc1NC(=O)c1ccc(OC)cc1OC,25*,0,4,0,0,-4
COC(=O)c1cccc(-n2sc3ccccc3c2=O)c1,55*,·,3,·,-2,47*
CCCn1c(CN2CCN(C(=O)OCC)CC2)nc2cc(NC(=O)CC)ccc21,15*,10,6,0,3,2
CC(C)C1OC2(C)OC(=N)C1(C#N)C(C#N)(C#N)C2c1ccccc1 (stereo unspecified),19*,11,7,12,12,16*
S=C(CN1CCCC1=S)NCCc1ccccc1,-1,-5,-4,0,-7,·
Cc1ccc(C)c(-n2nnnc2Sc2nnnn2-c2ccccc2)c1,18*,-2,6,-1,-4,25*
O=[N+]([O-])c1cc(/C=N/NC(=S)Nc2ccccc2Cl)ccc1Cl,0,-10,7,0,-3,·
CCOC(=O)c1c(C)sc2c1N(C(=O)CCl)c1cc(Cl)ccc1S2,19*,-6,-3,0,1,43*
O=C1c2cccc(O)c2C(=O)c2c(O)cc(CO)cc21,8,18,10,5,7,·
O=C(N/N=C/c1ccc(OCc2ccccc2)cc1)c1ccncc1,-4,0,-9,-1,-5,·
CS(=O)(=O)N1N=C(c2cccs2)CC1c1ccccc1 (stereo unspecified),30*,1,3,-1,-2,2
NS(=O)(=O)c1ccc(N=Nc2c(=O)[nH]n3c(=O)c4c([nH]c23)CCCC4)cc1,0,-3,10,7,7,·
CCn1nnnc1SCC(=O)N(C)C1CCS(=O)(=O)C1 (stereo unspecified),16*,·,0,·,2,-4
SMILES,PAD4 inh,GSTO1 inh,pPAFAH FP inh,Fam108B inh,PME-1 primary,PAD4 FP conf
CCN(c1ccccc1)S(=O)(=O)c1nnc(NC(=O)c2ccccc2OC)s1,-1,-19,15,-3,-3,·
CS(=O)(=O)c1ccc(N)c(SSc2cc(S(C)(=O)=O)ccc2N)c1,45*,18,5,3,2,52*
Cc1cc(C)cc(NC(=S)NCc2ccc3[nH]c4c(c3c2)CCCC4)c1,-2,1,13,2,9,·
O=C(CCNC(=O)c1ccccc1)Nc1ccc(Cl)c(S(=O)(=O)N2CCCCC2)c1,19*,·,2,·,·,0
COc1ccc(C)cc1NC(=O)CN1C(=O)COc2ccc(S(=O)(=O)N3CCC(C)CC3)cc21,1,4,0,0,-1,·
COc1ccc(C2C(C#N)=C(N)N(N(C)C)C3=C2C(=O)CCC3)cc1 (stereo unspecified),90*,3,5,2,3,3
COc1ccc(CNC(=S)NC(C)CCc2ccccc2)cc1 (stereo unspecified),0,4,0,-3,1,·
CN(C(=O)CSCC(=O)Nc1ccc(Cl)cc1)C1CCCCC1,-3,·,4,·,·,·
Cc1ccc(OCCOC(=O)C2CCN(S(=O)(=O)c3ccc(C)c(C)c3)CC2)cc1,-6,2,5,-5,1,·
CCN(c1ccccc1)S(=O)(=O)c1ccc(Cl)c(NC(=O)CSc2ncn[nH]2)c1,3,1,3,0,16,·
O=C1N/C(=C/c2ccc(N3CCOCC3)o2)C(=O)N1c1ccccc1,119*,1,-2,6,-1,4
CN(C)S(=O)(=O)c1cccc(NC(=O)CN2C(=O)C3C4C=CC(C4)C3C2=O)c1 (stereo unspecified),3,1,2,-1,-2,·
CN(c1ccccc1)S(=O)(=O)c1cccc(NC(=O)c2cc(=O)c3ccccc3o2)c1,-3,-36,1,-18,-25,·
O=C(NNc1nc2cc3c(cc2s1)OCO3)c1ccc(F)cc1,2,3,12,1,0,·
Cc1cc(O)c(Sc2ncn[nH]2)cc1NS(=O)(=O)c1ccc(Cl)cc1,0,·,2,·,-2,·
O=c1[nH]c(N2CCOCC2)cc2ccccc12,20*,25,-1,2,3,-7
O=S1OC(c2ccccc2)c2cc(Cl)ccc21 (stereo unspecified),40*,7,-2,-1,-8,35*
O=C(Cc1cccc2ccccc12)NCCc1ccccc1,-7,-7,3,0,1,·
COc1ccc(S(=O)(=O)N2CCOC2CNC(=O)C(=O)NCc2ccc3c(c2)OCO3)cc1 (stereo unspecified),1,1,7,-4,3,·
CC(C)(C)c1cc(C(=O)Nc2cccnc2)cc(C(=O)Nc2cccnc2)c1,-6,-12,-1,2,-9,·
N#Cc1nc(N2CCCCC2)nc(N2CCOCC2)n1,19*,-1,5,6,-2,24*
O=C(N/N=C/c1c[nH]c2ccc(Br)cc12)c1ccn(Cc2ccc(Cl)cc2)n1,-3,4,6,2,-6,·
COc1cc(C#N)c(N=C(SCC#N)N2CCOCC2)cc1OC,25*,13,5,-3,-4,28*
COc1ccc(OC)c(-c2cc(C(=O)Nc3c(C)nn(Cc4ccccc4Cl)c3C)no2)c1,-6,-6,4,-9,-5,·
CC(C)C1Nc2ccc(S(N)(=O)=O)cc2C2C=CCC21 (stereo unspecified),-13,16,9,5,4,·
O=C(O)CC(SCC(=O)Nc1ccc(Cl)c(S(=O)(=O)N2CCOCC2)c1)C(=O)O (stereo unspecified),21*,-4,2,4,7,5
